CF NFkB inh = cystic fibrosis NF-kB activation inhibition | 0.86% of 360,000 active | AID 588850 | inhibition, % at 5 µM | KKLEB NF-kB-GFP reporter, PAF-induced, GFP fluorescence overnight;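 active = at least 50% inhibition at 5 µM, scaled per plate between neutral and stimulator controls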;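 also: PAF is a Pseudomonas aeruginosa culture filtrate used as stimulus; plate controls were PAF-stimulated DMSO wells for no effect and unstimulated DMSO wells for full effect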
KKLEB tox = CF airway cell cytotoxicity counter-screen; KKLEB CF airway cells viability, ATPlite luminescence, overnight; active compounds read low; cells stimulated with P. aeruginosa culture filtrate; activity change (cytotoxicity), % at 5 µM; 0.36% of 360,000 active; AID 602141;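 active = corrected activity change at or below -50% at 5 µM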
Peg3 promoter = inhibitors of Peg3 promoter; HeLa PEG-Prom luciferase reporter, luminescence, overnight; inhibition, % at 20 µM; 1.7% of 360,000 active;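 active = inhibition of at least 50% at 20 µM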
TWEAK Fn14 block = inhibitors of TWEAK-Fn14 interaction signaling; inhibition, % at 10 µM; TWEAK-stimulated Fn14 reporter cells, luciferase luminescence, 8 h; AID 1159606; 2% of 360,000 active; in the data active = inhibition above about 50%
TROY NFkB inh = TROY signaling inhibition. inhibition, % at 10 µM. 0.98% of 360,000 active. Q293 LMP1-TROYcd NF-kB luciferase reporter, 4 h. AID 1347056;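 active = compounds whose plate-normalised and pattern-corrected inhibition of the luciferase reporter signal at the single screening dose is 50% or more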
HIF-2a inh = inhibitors of HIF-2a; 786-0 RCC cells HIF-2a reporter, luciferase luminescence, overnight; inhibition, % at 18.8 µM; 0.72% of 360,000 active;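 active = inhibition of the luminescence signal of 40% or more relative to plate controls, in a single-dose primary screen at 18.75 µM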
An asterisk follows results filed as active; nt = not tested or not shown. Sampled rows, rich in hits. Any-hit rate of the full collection: about 4%.

SMILES	CF NFkB inh	KKLEB tox	Peg3 promoter	TWEAK Fn14 block	TROY NFkB inh	HIF-2a inh
Cc1nn(-c2ccccc2)c(Cl)c1/C=N/NC(=O)c1cccc(S(=O)(=O)N2CCCC2)c1	29.2	-25.8	18.6	62.2*	6.7	17.9
CCCCNC(=O)C1(C)CCN1C(=O)c1cc(-c2cccs2)oc1C (centres undefined)	26.1	-19.3	33.5	78.5*	37.2	29.3
COc1ccc(S(=O)(=O)N(C(=O)C(C)C)c2ccc3oc(=O)sc3c2)cc1	-16.7	37.2	1.5	14.8	0.8	7.7
CCN(C(=O)N1CCOCC1)c1ccccc1C	7.5	-0.2	1.8	-8.3	-8.3	15.9
COCOCCn1cc(CN2CCS(=O)(=O)N(Cc3ccc(-c4ccc(Cl)c(Cl)c4)cc3)C(C)C2=O)nn1 (centres undefined)	20.1	-12.9	92.8*	47.6	40.7	-38.4
CCOC(=O)c1sc2ccccc2c1NC(=O)c1coc2ccccc2c1=O	33.4	-16.8	-34.4	57.3*	30.4	-193.4
Cc1ccc(-n2nc3ccc(NC(=S)NC(=O)/C=C/c4ccco4)cc3n2)cc1	-16.3	4.2	-191.7	10.0	-26.6	-68.1
CCOC(=O)[C@]12CCCC=C1N(CCC1=CCCCC1)C(=O)[C@H](CC(=O)NCc1ccccc1)C2	nt	nt	nt	nt	nt	1.7
COCCn1c(C)cc(C(=O)Cn2nc(C(=O)O)c3ccccc3c2=O)c1C	-18.3	-18.1	-97.6	69.2*	41.5	-172.5
COc1cc(/C=N/N=C(N)N)ccc1OCc1ccccc1Cl	-10.9	-3.9	102.0*	1.6	0.2	-48.9
C=CS(=O)(=O)c1c2cc(OC)ccc2nc2ccc(OC)cc12	-21.9	-7.0	98.0*	-51.1	-43.5	-381.4
Cc1csc(N/N=C/c2ccccn2)n1	-6.7	-22.7	-16.4	72.2*	-4.1	1.4
S=C(NCCSCc1ccc(Cl)cc1Cl)Nc1ccccc1	2.9	-9.5	18.2	17.1	38.4	16.0
O=C(Nc1cccnc1)c1cn(-c2ccccc2)nc1-c1cccs1	8.4	1.1	-115.6	3.1	-40.9	-189.6
Cc1cc(C=C2C(=O)c3ccccc3C2=O)c(C)n1-c1ccc(C(=O)O)cc1	0.3	-14.1	10.8	-11.8	6.2	6.9
O=C(O)c1ccc(S(=O)(=O)/N=C2\C=C(Nc3ccccc3F)C(=O)c3ccccc32)cc1	102.0*	-69.6*	103.8*	96.4*	48.9	-14.2
Cc1ccc(CSc2nc(N)cc(=O)[nH]2)cc1	4.4	-11.1	-3.7	-5.9	5.6	-5.6
COc1ccc(CC(=O)N(CCC2=CCCCC2)c2c(N)n(Cc3ccccc3)c(=O)[nH]c2=O)cc1	-13.5	0.3	16.6	-10.1	-9.5	12.9
CN(Cc1ccccc1)C(=O)NC1CCCCC1	0.4	-6.7	-1.9	9.3	-9.8	-6.3
Cc1ccnc(NC(=O)/C=C/c2ccccc2Cl)c1	3.3	-17.9	-48.3	64.5*	37.9	-60.6
Cc1c(C)c2c(OCC(=O)NCC3CCC(C(=O)O)CC3)cc3c(c2oc1=O)CCC(C)(C)O3 (centres undefined)	19.8	-11.8	-0.1	-30.7	-17.6	1.1
Cn1ccsc1=NC(=O)c1ccc(S(C)(=O)=O)c([N+](=O)[O-])c1	34.6	-22.2	78.3*	26.6	-9.3	-2.2
Cc1cc(/C=N/NC(=O)c2cccs2)c(C)n1-c1ccccc1	-23.3	-26.5	-120.0	79.8*	63.3*	-35.4
O=C(Nc1cccnc1)C1COc2ccccc2O1 (centres undefined)	-4.8	6.7	-21.8	5.6	-12.3	-10.8
Cc1cnc(NC(=O)c2nn(C)cc2[N+](=O)[O-])s1	15.5	-3.2	93.5*	-10.0	-1.4	-23.8
SMILES	CF NFkB inh	KKLEB tox	Peg3 promoter	TWEAK Fn14 block	TROY NFkB inh	HIF-2a inh
CCOC(=O)N1CCN(S(=O)(=O)/C=C/c2ccccc2)CC1	2.2	13.4	12.0	-24.3	-1.3	11.7
Cn1c(=O)c(C(=O)NC2CCCCCC2)c(O)c2ccccc21	11.9	-6.7	-119.7	-26.9	-26.0	-158.3
Cc1ccc(S(=O)(=O)Nc2ccc3c(c2)C(=O)c2ccccc2-3)cc1	-12.4	0.2	13.5	33.2	52.8*	1.3
O=C(NCCOc1ccccc1)c1ccc2c(c1)S(=O)(=O)c1cc(Cl)ccc1C2=O	-6.7	1.9	-5.4	-29.8	34.1	7.2
COc1ccc(NC(=O)CN(C)C(=O)c2cc(-c3cccs3)nn2-c2ccccc2)cc1	2.5	-2.8	27.9	13.2	-0.4	6.8
CCOC(=O)C1=C(N)N(c2ccccc2)C2=C(C(=O)CCC2)C1c1cccnc1 (centres undefined)	5.3	-2.0	19.0	52.5*	14.3	10.5
CCOc1cccc(C(=O)NC2=NCCS2)c1	12.1	-3.1	-208.5	17.4	-35.1	-152.1
CCOC(=O)Nc1oc2ccccc2c(=O)c1C	5.8	-9.8	11.2	4.8	-13.6	14.3
CN1C(=O)/C(=N\OC(=O)c2cccc3ccccc23)c2ccccc21	7.9	-32.7	74.4*	17.1	-16.9	39.8
CCn1cc(C(=O)NCc2cccc(C(F)(F)F)c2)c(=O)c2ccc(C)nc21	18.8	-11.7	18.7	21.1	-34.6	-13.8
CCN=C1S/C(=C\c2cc(OCC)c(O)cc2Br)C(=O)N1CC	46.6	-28.7	51.2*	23.3	29.3	15.2
CCOC(=O)c1cnc(Nc2nc3ccccc3o2)nc1CSc1nnc(C)s1	-11.8	8.2	-69.0	4.8	13.1	-112.0
Cc1ccc(-c2onc(C)c2C)cc1S(=O)(=O)N1CCOc2ccccc21	-3.8	-5.9	52.0*	64.2*	44.0	14.2
COc1cccc(/C=N/Nc2nc3ccccc3n3cnnc23)c1O	-21.9	-26.4	70.5*	17.3	-72.3	-131.2
CCN1C(=O)/C(=C/C=C2/SCCN2C)SC1=S	-13.1	7.5	-107.6	67.8*	29.0	-100.5
Cc1ccc(OCC(=O)NNC(=O)C2CCN(c3ncnc4sc(C)c(C)c34)CC2)cc1	10.5	6.9	19.4	26.4	48.4	7.5
O=C1C(C=Nc2ccccc2)=C(O)c2ccccc21	-21.9	-11.5	-191.6	60.8*	52.5*	-237.7
CN1CCN(Cc2nc3ccccc3c(=O)n2Cc2nc(-c3cccc([N+](=O)[O-])c3)cs2)CC1	-13.4	-6.8	50.1*	11.1	15.0	-14.3
O=C(NCC1CCCO1)c1cc2ccccc2nc1Cl (centres undefined)	0.5	-0.1	-12.6	21.9	-6.0	-41.2
Cc1cc(C)cc(Oc2ccc(-c3nnc(-c4ccccc4)o3)cc2[N+](=O)[O-])c1	-9.2	-1.7	11.8	101.0*	87.3*	-0.5
CC(C)(C)c1ccc(OCCCCCCN2CCNCC2)cc1	6.6	-18.9	64.3*	-23.1	-14.7	10.5
O=[N+]([O-])c1ccc(NC(=S)N2CCN(c3ccccc3)CC2)cc1	15.9	-3.6	8.6	55.9*	7.8	-5.8
